Results as given in PubChem BioAssay.

target: Neurogenic locus notch homolog protein 3 (Homo sapiens) (UniProt Q9UM47); assay: small molecules binding NOTCH3 protein – biochemical, 635/667 nm fluorescence, primary screen (AID 1096); settings: small-molecule microarray, 635 nm fluorescence, higher = more signal
Sequence (Q9UM47 whole entry, looked up): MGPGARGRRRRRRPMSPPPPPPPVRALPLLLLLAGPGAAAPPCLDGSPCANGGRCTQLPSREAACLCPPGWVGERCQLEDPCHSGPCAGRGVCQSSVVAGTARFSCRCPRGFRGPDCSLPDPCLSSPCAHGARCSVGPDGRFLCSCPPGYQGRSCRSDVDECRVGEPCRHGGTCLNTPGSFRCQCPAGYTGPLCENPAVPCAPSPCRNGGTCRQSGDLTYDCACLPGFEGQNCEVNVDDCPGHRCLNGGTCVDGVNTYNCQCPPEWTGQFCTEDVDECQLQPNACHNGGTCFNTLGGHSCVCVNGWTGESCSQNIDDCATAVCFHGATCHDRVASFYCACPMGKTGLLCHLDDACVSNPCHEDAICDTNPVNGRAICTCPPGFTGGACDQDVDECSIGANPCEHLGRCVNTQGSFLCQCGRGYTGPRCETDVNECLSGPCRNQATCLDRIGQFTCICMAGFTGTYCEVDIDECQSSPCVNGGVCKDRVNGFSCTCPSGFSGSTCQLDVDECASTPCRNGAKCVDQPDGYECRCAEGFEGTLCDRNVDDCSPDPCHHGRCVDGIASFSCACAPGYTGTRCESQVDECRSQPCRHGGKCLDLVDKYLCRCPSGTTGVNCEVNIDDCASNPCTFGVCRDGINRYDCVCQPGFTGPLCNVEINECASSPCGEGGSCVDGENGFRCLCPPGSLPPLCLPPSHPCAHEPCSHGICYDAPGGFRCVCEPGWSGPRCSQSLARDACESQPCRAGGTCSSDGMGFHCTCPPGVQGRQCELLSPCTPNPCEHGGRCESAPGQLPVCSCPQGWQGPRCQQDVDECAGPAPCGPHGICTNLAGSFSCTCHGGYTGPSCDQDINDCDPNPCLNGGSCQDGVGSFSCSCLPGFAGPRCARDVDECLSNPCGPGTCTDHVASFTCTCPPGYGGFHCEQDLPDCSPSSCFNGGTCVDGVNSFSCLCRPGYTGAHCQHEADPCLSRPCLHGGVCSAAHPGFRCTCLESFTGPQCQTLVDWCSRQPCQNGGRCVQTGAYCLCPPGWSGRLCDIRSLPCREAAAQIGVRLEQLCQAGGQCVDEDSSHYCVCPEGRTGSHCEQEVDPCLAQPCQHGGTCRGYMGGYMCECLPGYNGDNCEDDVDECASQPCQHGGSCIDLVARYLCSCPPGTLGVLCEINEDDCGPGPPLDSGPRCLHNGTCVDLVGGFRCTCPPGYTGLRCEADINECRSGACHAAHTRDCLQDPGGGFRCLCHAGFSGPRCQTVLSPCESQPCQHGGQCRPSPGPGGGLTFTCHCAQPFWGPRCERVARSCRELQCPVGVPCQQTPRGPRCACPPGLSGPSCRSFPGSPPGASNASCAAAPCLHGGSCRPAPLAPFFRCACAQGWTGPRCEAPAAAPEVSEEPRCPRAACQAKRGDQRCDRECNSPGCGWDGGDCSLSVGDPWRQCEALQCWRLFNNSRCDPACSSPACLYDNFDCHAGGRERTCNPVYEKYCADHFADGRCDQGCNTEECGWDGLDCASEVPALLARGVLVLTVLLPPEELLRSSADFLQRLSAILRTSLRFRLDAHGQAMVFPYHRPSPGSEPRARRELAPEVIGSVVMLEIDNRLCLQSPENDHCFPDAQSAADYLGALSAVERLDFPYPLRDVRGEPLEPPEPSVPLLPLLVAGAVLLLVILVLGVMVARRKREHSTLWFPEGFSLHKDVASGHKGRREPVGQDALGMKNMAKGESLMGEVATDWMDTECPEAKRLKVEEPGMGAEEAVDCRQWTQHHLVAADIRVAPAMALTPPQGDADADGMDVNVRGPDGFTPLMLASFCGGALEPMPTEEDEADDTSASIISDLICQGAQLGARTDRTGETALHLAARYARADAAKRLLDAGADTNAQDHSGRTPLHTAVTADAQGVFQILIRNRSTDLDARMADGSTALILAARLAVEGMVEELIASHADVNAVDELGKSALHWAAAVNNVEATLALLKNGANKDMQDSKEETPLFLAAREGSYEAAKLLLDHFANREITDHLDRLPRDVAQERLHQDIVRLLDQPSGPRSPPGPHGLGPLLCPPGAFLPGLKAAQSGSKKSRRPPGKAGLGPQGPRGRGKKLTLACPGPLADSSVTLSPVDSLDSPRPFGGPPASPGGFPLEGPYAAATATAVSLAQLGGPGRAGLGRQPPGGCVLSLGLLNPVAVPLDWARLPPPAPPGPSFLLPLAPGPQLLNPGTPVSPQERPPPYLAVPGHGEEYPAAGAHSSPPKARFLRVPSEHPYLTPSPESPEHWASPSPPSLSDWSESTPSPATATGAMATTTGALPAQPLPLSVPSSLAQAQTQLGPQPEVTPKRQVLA

Going from `CN(C)C(=O)[C@]1(CCC(=O)OC(C)(C)C)N=C(c2ccc(OCCCO)cc2)O[C@@H]1c1ccccc1N=[N+]=[N-]` to `[N-]=[N+]=NCc1ccccc1C[C@]1(C(=O)NCCN2CCOCC2)N=C(c2ccc(OCCCO)cc2)O[C@H]1c1ccccc1N=[N+]=[N-]`, the composite z-score rises from 0.684 to 1.1.

Going from `C=CCC(OC(C)=O)[C@@H]1[C@@H](N(Cc2cc3ccccc3o2)C(=O)c2ccc(C)cc2)c2cc(OCCCO)ccc2N1C(=O)c1ccc2ccccc2c1` (some centres not stated) to `C=CCC(OC(C)=O)[C@@H]1[C@@H](N(Cc2cccc3ccccc23)C(=O)c2cccc3ccccc23)c2cc(OCCCO)ccc2N1C(=O)c1ccc2ccccc2n1` (some centres not stated), the composite z-score falls from -0.0158 to -0.0176.

Going from `COC(=O)[C@@]1(Cc2ccc(OC)cc2)[C@H]2c3cc(C(=O)N4CCCC4)n(Cc4ccccn4)c3C[C@H]2CN1C(=O)c1ccccc1` to `COC(=O)[C@@]1(Cc2ccc(OC)cc2)[C@H]2c3cc(C(=O)N4CCCC4)n(CCc4c[nH]c5cc(F)ccc45)c3C[C@H]2CN1C(=O)c1ccccc1`, the composite z-score rises from 0.979 to 1.08.

Compared with `Cc1ccc(S[C@]2(C(=O)NCc3ccccc3)CC(=O)N(Cc3ccccc3Cl)[C@@H]2c2ccc(CO)cc2I)cc1`, `Cc1ccc(S[C@]2(C(=O)NC3CC3)CC(=O)N(Cc3ccccc3)[C@@H]2c2ccc(CO)cc2)cc1` is lower in composite z-score: -0.109 for the first, -0.462 for the second.

Compared with `COc1ccc([Si](C)(C)[C@@H]2[C@@H](CCn3cc([C@H](O)c4ccccc4)nn3)O[C@]3(C(=O)N(Cc4cccc(N5CCOC5=O)c4)c4ccccc43)[C@H]2C)cc1`, `CC(C)NC(=O)[C@@]1(Cc2ccccc2I)c2ccccc2C(=O)N(Cc2ccccc2)[C@H]1c1ccc(CO)cc1` is higher in composite z-score: -1.29 for the first, 1.09 for the second.

Compared with `CCN(CC)c1ccc(N2CC=CC34O[C@@H]5/C=C\CCCOC(=O)C5[C@H]3C(=O)N(C(CO)C(C)C)[C@@H]4C2=O)cc1` (some centres not stated), `CCN(CC)c1ccc(N2CC=CC34O[C@@H]5C=CCCOC(=O)C5[C@H]3C(=O)N(CCCCCO)[C@@H]4C2=O)cc1` (some centres not stated) is lower in composite z-score: -0.0981 for the first, -0.272 for the second.

Going from `O=C1OCCC/C=C\[C@H]2OC34C=CCN(Cn5nnc6ccccc65)C(=O)[C@H]3N(CCCCCO)C(=O)[C@@H]4C12` (some centres not stated) to `[N-]=[N+]=NCc1ccccc1[C@H]1OC(c2ccc(OCCCO)cc2)=N[C@@]1(CCS(=O)(=O)c1ccccc1)C(=O)N1CCOCC1`, the composite z-score rises from -0.0037 to 1.1.

Compared with `O=C1O[C@@H](c2ccccc2)[C@@H](c2ccccc2)N2[C@@H](c3ccccc3OCCO)[C@]3(C(=O)Nc4ccc(C#CC5(O)CCCCCC5)cc43)[C@@H](C(=O)Nc3nc4ccccc4s3)[C@H]12`, `O=C1O[C@H](c2ccccc2)[C@H](c2ccccc2)N2[C@H]1[C@@H](C(=O)O)[C@]1(C(=O)Nc3ccc(C#CC4(O)CCCCCC4)cc31)[C@H]2c1ccc(OCCO)cc1` is lower in composite z-score: 1.06 for the first, 0.528 for the second.

Going from `CCOC(=O)C1=C[C@@H](C(C)C)N(S(=O)(=O)c2ccc(C)cc2)[C@H]1c1ccc(C(C)C)cc1` to `CC(=O)C1=CCC(c2ccccc2)N(S(=O)(=O)c2ccc(C)cc2)C1` (configuration not stated), the composite z-score falls from 1.09 to 0.821.

Going from `CC1=C2[C@@H](CCc3ccccc3)OB(O)C[C@@H]2n2c(=O)n(-c3ccccc3)c(=O)n2C1` to `[N-]=[N+]=NCc1ccccc1[C@@H]1OC(c2ccc(OCCCO)cc2)=N[C@]1(Cc1ccccc1)C(=O)N1CCCCC1`, the composite z-score rises from 0.666 to 1.07.

Going from `COc1cc2c(cc1OC)CN(C(=O)[C@@H]1[C@H]3C(=O)O[C@H](c4ccccc4)[C@H](c4ccccc4)N3[C@H](c3ccccc3OCCO)[C@@]13C(=O)Nc1ccc(C#CCNC(N)=O)cc13)CC2` to `CC(C)CNC(=O)[C@@H]1c2ccccc2C(=O)N(Cc2cc(C(F)(F)F)cc(C(F)(F)F)c2)[C@H]1c1ccc(CO)cc1`, the composite z-score falls from 1.08 to -0.977.

First: C=C[C@H](C)[C@@H](O)c1ccc(O)c2ccccc12
Second: CC(=CC1CCCCC1)[C@@H](NC(=O)c1ccc(C(F)(F)F)cc1)c1ccc(-c2ccccc2)cc1
The composite z-score of the first is higher: -0.0004 for the first, -0.779 for the second.

First: CN1C(=O)C2C(C1=O)C1C=C(CCCO)C2C(c2cccs2)N1C (configuration not stated)
Second: C=C(COC)C(=O)CC[C@H](OC(C)=O)c1cccc(OCCO)c1
The composite z-score of the first is higher: -0.553 for the first, -0.902 for the second.

system: not listed separately; assay: probe aEGFR binding to arrayed compounds – biochemical, biotinylated probe, 635/667 nm fluorescence, primary screen (AID 1097); settings: small-molecule microarray, higher = more signal;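 note: probe is a biotinylated anti-EGFR antibody binding compounds printed on slides; score combines fluorescence near 667 nm and signal to noise of each spot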

Going from `C=CCOC(=O)[C@H]1[C@@H]2C(=O)O[C@@H](c3ccccc3)[C@@H](c3ccccc3)N2[C@@H](c2ccc(OCCOC(=O)[C@@H]3C[C@@H]4C(=O)N5CCC[C@H]5C(=O)N4[C@@H]3c3ccc(O)cc3)cc2)[C@]12C(=O)Nc1ccccc12` to `COCCOC(=O)N1C(=O)[C@@]2(c3cc(C#Cc4ccc(OC)cc4)ccc31)[C@H](C(=O)N1CCN(c3ncccn3)CC1)[C@H]1C(=O)O[C@H](c3ccccc3)[C@H](c3ccccc3)N1[C@@H]2c1ccc(O)cc1`, the composite z-score falls from -0.096 to -0.0978.

Going from `CC(C)OC(=O)CC(=O)CC(O)c1ccc(C#N)cc1` (configuration not stated) to `C=C(COC)C(=O)CC[C@H](OC(C)=O)c1cccc(OCCO)c1`, the composite z-score falls from 0.0541 to -0.263.

Compared with `O=C(OCCF)C1=CCC(c2cccc(Cl)c2)O1` (configuration not stated), `CC(=O)C1=CCC(c2ccccc2)N(S(=O)(=O)c2ccc(C)cc2)C1` (configuration not stated) is lower in composite z-score: -0.0121 for the first, -0.039 for the second.

First: [N-]=[N+]=NCc1ccccc1[C@@H]1OC(c2ccc(OCCCO)cc2)=N[C@]1(Cc1ccccc1N=[N+]=[N-])C(=O)NCc1ccccc1
Second: [N-]=[N+]=NCc1ccccc1C[C@]1(C(=O)NCCN2CCOCC2)N=C(c2ccc(OCCCO)cc2)O[C@H]1c1ccccc1N=[N+]=[N-]
The composite z-score of the first is higher: 0.123 for the first, 0.0488 for the second.

Compared with `COc1ccc(C(O)C2C=CC3C(=O)N(c4ccccc4)C(=O)C3N2Nc2ccc([N+](=O)[O-])cc2)cc1OCc1ccccc1` (configuration not stated), `O=C1C2C=CC(C(O)c3cccs3)N(Nc3ccccc3F)C2C(=O)N1c1ccccc1` (configuration not stated) is lower in composite z-score: 0.852 for the first, -0.11 for the second.

Compared with `Cc1ccccc1C(O)C1C=CC2C(=O)N(C)C(=O)C2N1N1CCCCC1` (configuration not stated), `CN1C(=O)C2C(C1=O)C1C=C(CCCO)C2C(c2cccs2)N1C` (configuration not stated) is lower in composite z-score: -0.0044 for the first, -0.385 for the second.

First: COCCOC(=O)N1C(=O)[C@@]2(c3cc(C#CCNC(N)=O)ccc31)[C@H](c1ccccc1OCCO)N1[C@H](c3ccccc3)[C@H](c3ccccc3)OC(=O)[C@H]1[C@@H]2C(N)=O
Second: COc1cc2c(cc1OC)CN(C(=O)[C@@H]1[C@H]3C(=O)O[C@H](c4ccccc4)[C@H](c4ccccc4)N3[C@H](c3ccccc3OCCO)[C@@]13C(=O)Nc1ccc(C#CCNC(N)=O)cc13)CC2
The composite z-score of the first is higher: -0.0512 for the first, -0.0873 for the second.

First: COC(=O)C1=CC(CCCO)=CC(C2CC2)N(Cc2sc3ccccc3c2Cl)C=C1C(=O)OC (configuration not stated)
Second: CN(C)C(=O)[C@]1(CCC(=O)OC(C)(C)C)N=C(c2ccc(OCCCO)cc2)O[C@@H]1c1ccccc1N=[N+]=[N-]
The composite z-score of the first is lower: 0.0746 for the first, 0.11 for the second.

Compared with `C=CCC(OC(C)=O)[C@@H]1[C@@H](N(Cc2cc3ccccc3o2)C(=O)c2ccc(C)cc2)c2cc(OCCCO)ccc2N1C(=O)c1ccc2ccccc2c1` (some centres not stated), `C=CCC(OC(C)=O)[C@@H]1[C@@H](N(Cc2cccc3ccccc23)C(=O)c2cccc3ccccc23)c2cc(OCCCO)ccc2N1C(=O)c1ccc2ccccc2n1` (some centres not stated) is lower in composite z-score: -0.0536 for the first, -0.0549 for the second.

Going from `COC(=O)[C@@]1(Cc2ccc(OC)cc2)[C@H]2c3cc(C(=O)N4CCCC4)n(Cc4ccccn4)c3C[C@H]2CN1C(=O)c1ccccc1` to `COC(=O)[C@@]1(Cc2ccc(OC)cc2)[C@H]2c3cc(C(=O)N4CCCC4)n(CCc4c[nH]c5cc(F)ccc45)c3C[C@H]2CN1C(=O)c1ccccc1`, the composite z-score falls from 0.155 to 0.103.

Compared with `Cc1ccc(S[C@]2(C(=O)NCc3ccccc3)CC(=O)N(Cc3ccccc3Cl)[C@@H]2c2ccc(CO)cc2I)cc1`, `Cc1ccc(S[C@]2(C(=O)NC3CC3)CC(=O)N(Cc3ccccc3)[C@@H]2c2ccc(CO)cc2)cc1` is higher in composite z-score: -0.168 for the first, -0.0778 for the second.

Going from `COc1ccc([Si](C)(C)[C@@H]2[C@@H](CCn3cc([C@H](O)c4ccccc4)nn3)O[C@]3(C(=O)N(Cc4cccc(N5CCOC5=O)c4)c4ccccc43)[C@H]2C)cc1` to `CC(C)NC(=O)[C@@]1(Cc2ccccc2I)c2ccccc2C(=O)N(Cc2ccccc2)[C@H]1c1ccc(CO)cc1`, the composite z-score rises from -0.278 to -0.0605.

Compared with `CCN(CC)c1ccc(N2CC=CC34O[C@@H]5/C=C\CCCOC(=O)C5[C@H]3C(=O)N(C(CO)C(C)C)[C@@H]4C2=O)cc1` (some centres not stated), `CCN(CC)c1ccc(N2CC=CC34O[C@@H]5C=CCCOC(=O)C5[C@H]3C(=O)N(CCCCCO)[C@@H]4C2=O)cc1` (some centres not stated) is higher in composite z-score: -0.198 for the first, -0.168 for the second.

Compared with `O=C1OCCC/C=C\[C@H]2OC34C=CCN(Cn5nnc6ccccc65)C(=O)[C@H]3N(CCCCCO)C(=O)[C@@H]4C12` (some centres not stated), `[N-]=[N+]=NCc1ccccc1[C@H]1OC(c2ccc(OCCCO)cc2)=N[C@@]1(CCS(=O)(=O)c1ccccc1)C(=O)N1CCOCC1` is higher in composite z-score: -0.174 for the first, 0.302 for the second.

Going from `O=C1O[C@@H](c2ccccc2)[C@@H](c2ccccc2)N2[C@@H](c3ccccc3OCCO)[C@]3(C(=O)Nc4ccc(C#CC5(O)CCCCCC5)cc43)[C@@H](C(=O)Nc3nc4ccccc4s3)[C@H]12` to `O=C1O[C@H](c2ccccc2)[C@H](c2ccccc2)N2[C@H]1[C@@H](C(=O)O)[C@]1(C(=O)Nc3ccc(C#CC4(O)CCCCCC4)cc31)[C@H]2c1ccc(OCCO)cc1`, the composite z-score falls from 1.01 to -0.216.

First: CCOC(=O)C1=C[C@@H](C(C)C)N(S(=O)(=O)c2ccc(C)cc2)[C@H]1c1ccc(C(C)C)cc1
Second: CC(C)CNC(=O)[C@@H]1c2ccccc2C(=O)N(Cc2cc(C(F)(F)F)cc(C(F)(F)F)c2)[C@H]1c1ccc(CO)cc1
The composite z-score of the first is higher: -0.0381 for the first, -0.0682 for the second.

Going from `CC1=C2[C@@H](CCc3ccccc3)OB(O)C[C@@H]2n2c(=O)n(-c3ccccc3)c(=O)n2C1` to `[N-]=[N+]=NCc1ccccc1[C@@H]1OC(c2ccc(OCCCO)cc2)=N[C@]1(Cc1ccccc1)C(=O)N1CCCCC1`, the composite z-score rises from -0.111 to 0.193.

Compared with `C=C[C@H](C)[C@@H](O)c1ccc(O)c2ccccc12`, `CC(=CC1CCCCC1)[C@@H](NC(=O)c1ccc(C(F)(F)F)cc1)c1ccc(-c2ccccc2)cc1` is higher in composite z-score: -0.322 for the first, 0.0353 for the second.
